Measurements: PubChem BioAssay AID1159580 (chemical genetic matrix, 2015)
Screen size: about 5,500 compounds; about 2,000 (36%) were called active. About 18% were inconclusive and are not listed. Rule as the data show it: active = normalized growth mostly below about 0.91 (no sharp cut-off); inconclusive = no clear call, values can overlap the other calls; inactive = mostly above about 0.92. Some of the results follow.

Assay: chemical genetic growth profiling, strain panel (AID 1159580);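 also: tested at 20 µM; growth read once vehicle control cultures reached saturation at 30 °C; 1 = growth at the plate median or of vehicle wells; lower values mean less growth of the strain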
Conditions: growth OD
[1] = S. cerevisiae deletion strains, locus YAR019C, strain CDC15, hits give low values
[2] = S. cerevisiae deletion strains, locus YBL105C, strain PKC1, hits give low values
[3] = S. cerevisiae deletion strains, locus YBR135W, strain CKS1, hits give low values
[4] = S. cerevisiae deletion strains, locus YBR136W, strain MEC1, hits give low values
[5] = S. cerevisiae deletion strains, locus YBR160W, strain CDC28, hits give low values
[6] = S. cerevisiae deletion strains, locus YDL017W, strain CDC7, hits give low values
[7] = S. cerevisiae deletion strains, locus YDL028C, strain MPS1, hits give low values
[8] = S. cerevisiae deletion strains, locus YDL101C, strain DUN1, hits give low values
[9] = S. cerevisiae deletion strains, locus YDL108W, strain KIN28, hits give low values
[10] = S. cerevisiae deletion strains, locus YDL132W, strain cdc53, hits give low values
[11] = S. cerevisiae deletion strains, locus YDL214C, strain PRR2, hits give low values
[12] = S. cerevisiae deletion strains, locus YDR052C, strain DBF4, hits give low values
[13] = S. cerevisiae deletion strains, locus YDR054C, strain cdc34, hits give low values
[14] = S. cerevisiae deletion strains, locus YDR226W, strain ADK1, hits give low values
[15] = S. cerevisiae deletion strains, locus YDR477W, strain SNF1, hits give low values
[16] = S. cerevisiae deletion strains, locus YER123W, strain YCK3, hits give low values
[17] = S. cerevisiae deletion strains, locus YER133W, strain GLC7, hits give low values
[18] = S. cerevisiae deletion strains, locus YFL009W, strain cdc4, hits give low values
[19] = S. cerevisiae deletion strains, locus YFL029C, strain CAK1, hits give low values
[20] = S. cerevisiae deletion strains, locus YFR003C, strain YPI1, hits give low values
[21] = S. cerevisiae deletion strains, locus YFR019W, strain FAB1, hits give low values
[22] = S. cerevisiae deletion strains, locus YFR028C, strain CDC14, hits give low values
[23] = S. cerevisiae deletion strains, locus YGR040W, strain KSS1, hits give low values
[24] = S. cerevisiae deletion strains, locus YGR052W, strain FMP48, hits give low values
[25] = S. cerevisiae deletion strains, locus YGR092W, strain DBF2, hits give low values
[26] = S. cerevisiae deletion strains, locus YHR030C, strain SLT2, hits give low values
[27] = S. cerevisiae deletion strains, locus YHR079C, strain IRE1, hits give low values
[28] = S. cerevisiae deletion strains, locus YHR082C, strain KSP1, hits give low values
[29] = S. cerevisiae deletion strains, locus YHR205W, strain SCH9, hits give low values
[30] = S. cerevisiae deletion strains, locus YIL147C, strain SLN1, hits give low values
[31] = S. cerevisiae deletion strains, locus YJL095W, strain BCK1, hits give low values
[32] = S. cerevisiae deletion strains, locus YJL128C, strain PBS2, hits give low values
[33] = S. cerevisiae deletion strains, locus YJL157C, strain FAR1, hits give low values
[34] = S. cerevisiae deletion strains, locus YJR016C, strain ILV3, hits give low values
[35] = S. cerevisiae deletion strains, locus YJR066W, strain TOR1 (second series), hits give low values
[36] = S. cerevisiae deletion strains, locus YJR066W, strain TOR1, hits give low values
[37] = S. cerevisiae deletion strains, locus YKL048C, strain ELM1, hits give low values
[38] = S. cerevisiae deletion strains, locus YKL067W, strain YNK1, hits give low values
[39] = S. cerevisiae deletion strains, locus YKL101W, strain HSL1, hits give low values
[40] = S. cerevisiae deletion strains, locus YKL193C, strain SDS22, hits give low values
[41] = S. cerevisiae deletion strains, locus YKL203C, strain TOR2, hits give low values
[42] = S. cerevisiae deletion strains, locus YLR113W, strain HOG1, hits give low values
[43] = S. cerevisiae deletion strains, locus YLR133W, strain CKI1, hits give low values
[44] = S. cerevisiae deletion strains, locus YLR403W, strain SFP1, hits give low values
[45] = S. cerevisiae deletion strains, locus YML070W, strain DAK1, hits give low values
[46] = S. cerevisiae deletion strains, locus YMR001C, strain CDC5, hits give low values
[47] = S. cerevisiae deletion strains, locus YMR205C, strain PFK2 (second series), hits give low values
[48] = S. cerevisiae deletion strains, locus YMR277W, strain FCP1, hits give low values
[49] = S. cerevisiae deletion strains, locus YNL006W, strain LST8, hits give low values
[50] = S. cerevisiae deletion strains, locus YNL020C, strain ARK1, hits give low values
[51] = S. cerevisiae deletion strains, locus YNL161W, strain CBK1, hits give low values
[52] = S. cerevisiae deletion strains, locus YNL183C, strain NPR1, hits give low values
[53] = S. cerevisiae deletion strains, locus YNL207W, strain RIO2, hits give low values
[54] = S. cerevisiae deletion strains, locus YNL222W, strain SSU72, hits give low values
[55] = S. cerevisiae deletion strains, locus YNL307C, strain MCK1 (second series), hits give low values
[56] = S. cerevisiae deletion strains, locus YOL078W, strain AVO1, hits give low values
[57] = S. cerevisiae deletion strains, locus YOL136C, strain PFK27, hits give low values
[58] = S. cerevisiae deletion strains, locus YOR061W, strain CKA2, hits give low values
[59] = S. cerevisiae deletion strains, locus YOR119C, strain RIO1, hits give low values
[60] = S. cerevisiae deletion strains, locus YOR231W, strain MKK1, hits give low values
[61] = S. cerevisiae deletion strains, locus YOR329C, strain SCD5, hits give low values
[62] = S. cerevisiae deletion strains, locus YPL031C, strain PHO85, hits give low values
[63] = S. cerevisiae deletion strains, locus YPL153C, strain RAD53, hits give low values
[64] = S. cerevisiae deletion strains, locus YPL204W, strain HRR25, hits give low values
[65] = S. cerevisiae deletion strains, locus YPL209C, strain IPL1, hits give low values
[66] = S. cerevisiae deletion strains, locus YPL256C, strain CLN2, hits give low values
[67] = S. cerevisiae deletion strains, locus YPR025C, strain CCL1, hits give low values
[68] = S. cerevisiae deletion strains, locus YPR106W, strain ISR1, hits give low values
[69] = S. cerevisiae deletion strains, locus YPR111W, strain DBF20, hits give low values
[70] = S. cerevisiae deletion strains, strain NNK1, hits give low values
[71] = S. cerevisiae deletion strains, strain TSCII, hits give low values

Measured: normalized growth

O=C1/C(=C/c2ccc(C(F)(F)F)cc2)COc2ccccc21
active: [26] 0.824 | [42] 0.823 | [66] 0.852
inactive: [1] 0.937 | [2] 0.924 | [3] 0.92 | [4] 0.924 | [5] 0.926 | [6] 0.926 | [7] 0.925 | [8] 0.946 | [9] 0.923 | [10] 0.934 | [11] 0.936 | [12] 0.931 | [13] 0.931 | [14] 0.925 | [15] 0.914 | [16] 0.886 | [17] 0.913 | [18] 0.926 | [19] 0.927 | [20] 0.93 | [21] 0.953 | [22] 0.961 | [23] 0.894 | [24] 0.953 | [25] 0.719 | [27] 0.888 | [28] 0.85 | [29] 0.784 | [30] 0.917 | [31] 0.901 | [32] 0.896 | [33] 0.92 | [34] 0.929 | [35] 0.976 | [36] 0.817 | [37] 0.897 | [38] 0.938 | [39] 0.906 | [40] 0.93 | [41] 0.921 | [43] 0.916 | [44] 0.846 | [45] 0.922 | [46] 0.918 | [47] 0.889 | [48] 0.933 | [49] 0.948 | [50] 0.881 | [51] 0.936 | [52] 0.88 | [53] 0.925 | [54] 0.938 | [55] 0.861 | [56] 0.931 | [57] 0.913 | [58] 0.879 | [59] 0.868 | [60] 0.916 | [61] 0.931 | [62] 0.897 | [63] 0.93 | [64] 0.921 | [65] 0.932 | [67] 0.925 | [68] 0.959 | [69] 0.946 | [70] 0.91 | [71] 0.932

O=C1/C(=C/c2ccc(Cl)cc2)COc2ccc(F)cc21
inactive: S. cerevisiae deletion strains, locus YAL013W, strain DEP1, hits give low values 0.956 | S. cerevisiae deletion strains, locus YBR229C, strain ROT2, hits give low values 0.978 | [8] 1.01 | S. cerevisiae deletion strains, locus YDR150W, strain NUM1, hits give low values 1.01 | S. cerevisiae deletion strains, locus YEL061C, strain CIN8, hits give low values 0.934 | S. cerevisiae deletion strains, locus YGR078C, strain PAC10, hits give low values 0.972 | S. cerevisiae deletion strains, locus YGR229C, strain SMI1, hits give low values 0.951 | S. cerevisiae deletion strains, locus YHR087W, strain rtc3, hits give low values 0.96 | S. cerevisiae deletion strains, locus YJR043C, strain POL32, hits give low values 0.977 | S. cerevisiae deletion strains, locus YJR075W, strain HOC1, hits give low values 0.98 | S. cerevisiae deletion strains, locus YLR058C, strain SHM2 (second series), hits give low values 0.959 | S. cerevisiae deletion strains, locus YML094W, strain GIM5, hits give low values 0.941 | S. cerevisiae deletion strains, locus YMR219W, strain ESC1, hits give low values 0.963 | S. cerevisiae deletion strains, locus YMR263W, strain SAP30, hits give low values 0.942 | S. cerevisiae deletion strains, locus YNL153C, strain GIM3, hits give low values 0.986 | S. cerevisiae deletion strains, locus YNL322C, strain KRE1, hits give low values 0.959 | S. cerevisiae deletion strains, locus YPL055C, strain LGE1, hits give low values 0.963 | S. cerevisiae strains, strain wild type, hits give low values 0.967
active: [26] 0.305 | S. cerevisiae deletion strains, locus YLR039C, strain RIC1, hits give low values 0.472 | S. cerevisiae deletion strains, locus YLR085C, strain ARP6, hits give low values 0.431 | S. cerevisiae deletion strains, locus YLR262C, strain YPT6, hits give low values 0.528 | S. cerevisiae deletion strains, locus YNL298W, strain CLA4 (second series), hits give low values 0.83 | S. cerevisiae deletion strains, locus YNR030W, strain Alg12, hits give low values 0.829 | S. cerevisiae deletion strains, locus YPL241C, strain CIN2, hits give low values 0.704 | S. cerevisiae deletion strains, locus YPR135W, strain CTF4, hits give low values 0.405

O=C1/C(=C/c2cccs2)COc2ccccc21
active: [2] 0.899 | [8] 0.908 | [26] 0.778 | [30] 0.891 | [35] 0.603 | [42] 0.667 | [61] 0.9 | [65] 0.894 | [66] 0.802
inactive: [1] 0.903 | [3] 0.913 | [4] 0.899 | [5] 0.908 | [6] 0.911 | [7] 0.9 | [9] 0.901 | [10] 0.902 | [11] 0.793 | [12] 0.93 | [13] 0.88 | [14] 0.901 | [15] 0.779 | [16] 0.73 | [17] 0.765 | [18] 0.901 | [19] 0.897 | [20] 0.906 | [21] 0.884 | [22] 0.901 | [23] 0.766 | [24] 0.767 | [25] 0.684 | [27] 0.871 | [28] 0.735 | [29] 0.783 | [31] 0.832 | [32] 0.873 | [33] 0.789 | [34] 0.9 | [36] 0.762 | [37] 0.873 | [38] 0.831 | [39] 0.829 | [40] 0.901 | [41] 0.853 | [43] 0.86 | [44] 0.796 | [45] 0.802 | [46] 0.895 | [47] 0.831 | [48] 0.909 | [49] 0.916 | [50] 0.839 | [51] 0.906 | [52] 0.763 | [53] 0.9 | [54] 0.91 | [55] 0.803 | [56] 0.906 | [57] 0.816 | [58] 0.813 | [59] 0.833 | [60] 0.82 | [62] 0.756 | [63] 0.777 | [64] 0.786 | [67] 0.911 | [68] 0.901 | [69] 0.907 | [70] 0.906 | [71] 0.895

CC1(C)c2ccccc2N(CCC(N)=O)C12C=Cc1c(ccc3ccccc13)O2 (centres undefined)
inactive: [1] 0.972 | [2] 0.968 | [3] 0.97 | [4] 0.95 | [5] 0.971 | [6] 0.965 | [7] 0.969 | [8] 0.955 | [9] 0.944 | [10] 0.964 | [11] 0.901 | [12] 0.97 | [13] 0.956 | [14] 0.973 | [15] 0.939 | [16] 0.865 | [17] 0.927 | [18] 0.979 | [19] 0.964 | [20] 0.959 | [21] 0.943 | [22] 0.981 | [23] 0.92 | [24] 0.968 | [25] 0.906 | [26] 1.04 | [27] 0.973 | [28] 0.97 | [29] 0.956 | [30] 0.971 | [31] 0.975 | [32] 0.907 | [33] 0.896 | [34] 0.969 | [35] 0.891 | [36] 0.962 | [37] 0.912 | [38] 0.918 | [39] 0.908 | [40] 0.959 | [41] 0.985 | [42] 0.919 | [43] 0.944 | [44] 0.915 | [45] 0.883 | [46] 0.966 | [47] 0.926 | [48] 0.968 | [49] 0.986 | [50] 0.915 | [51] 0.966 | [52] 0.989 | [53] 0.96 | [54] 0.962 | [55] 0.922 | [56] 0.96 | [57] 0.907 | [58] 0.889 | [59] 0.968 | [60] 0.95 | [61] 0.971 | [62] 0.921 | [63] 0.931 | [64] 0.937 | [65] 0.966 | [66] 0.925 | [67] 0.973 | [68] 0.957 | [69] 0.963 | [70] 0.944 | [71] 0.97
